Test results as given in PubChem BioAssay (NCATS).
Results filed as inconclusive are left out. Where a call stands in place of a potency, no number is given. A number with no mark means an inactive call. Activity calls are given as the source filed them. The call rests on the fitted dose curve; in most records, active means well fitted cell-killing curve with a large enough effect; inconclusive means small, poorly fitted or top-dose-only effect, or effect the other way; inactive means flat fitted curve, though single readings scatter. Where a SMILES comes first, the peptide text is derived from it. [ ]: non-standard residue; d: D form. pGlu = O=C1CC[C@@H](C(=O)O)N1

Tested on: Tov112D
Experiment: Primary qHTS to identify gynecologic anti-cancer compounds using libraries of approved drugs and bioactive compounds (AID 1345084); further: nearly all actives have a fitted effect of over 55% in size
Conditions: Gynecologic cancer cell panel viability, ATPlite luminescence, 48 h; series mostly up to 57.5 µM
Procedure, shortened: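 In this quantitative HTS, cell killing is estimated from loss of ATP-dependent luciferase light. Cells see five compound concentrations over a 48 h exposure.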

| Structure (SMILES) | Potency | activity change, negative = cytotoxicity |
| --- | --- | --- |
| COc1cc2nc(Cl)nc(N)c2cc1OC | inactive | – |
| COc1cc2c(cc1OC)CN(C(=O)[C@H](C)N[C@@H](CCc1ccccc1)C(=O)O)[C@H](C(=O)O)C2 | inactive | – |
| CCOC(=O)c1cc(=O)c2c(OCC(COc3cccc4oc(C(=O)OCC)cc(=O)c34)OC(=O)[C@@H](N)CCCCN)cccc2o1 | inactive | – |
| CCOC(=O)CN1CCCC1=O | inactive | – |
| O=[N+]([O-])c1ccc(-c2nc(-c3ccc(F)cc3)c(-c3ccncc3)[nH]2)cc1 | inactive | – |
| O=[N+]([O-])c1cncn1CCN1CCOCC1 | inactive | – |
| O=C(CCC1CCN(Cc2ccccc2)CC1)c1ccc2c(c1)NCCCC2 | inactive | – |
| CN(C)CCN(Cc1ccsc1)c1ccccn1 | inactive | – |
| COc1c(N2C[C@@H]3CCCN[C@@H]3C2)c(F)cc2c(=O)c(C(=O)O)cn(C3CC3)c12 | inactive | – |
| CCNC(=O)[C@@H]1CCCN1C(=O)[C@H](CCCN=C(N)N)NC(=O)[C@H](CC(C)C)NC(=O)CNC(=O)[C@H](Cc1ccc(O)cc1)NC(=O)[C@H](CO)NC(=O)[C@H](Cc1c[nH]c2ccccc12)NC(=O)[C@H](Cc1cnc[nH]1)NC(=O)[C@@H]1CCC(=O)N1 ([pGlu]HWSYGLRP-NHEt) | inactive | – |
| CCCCCCCC(=O)[O-].CCCCCCCC(=O)[O-].[Zn+2] | inactive | – |
| CCC[C@H](N[C@@H](C)C(=O)N1[C@H](C(=O)O)C[C@@H]2CCCC[C@@H]21)C(=O)OCC | inactive | – |
| CC(NC(CCc1ccccc1)C(=O)O)C(=O)N1C(=O)N(C)CC1C(=O)O (centres undefined) | inactive | – |
| NCC[C@H](O)C(=O)N[C@@H]1C[C@H](N)[C@@H](O[C@H]2O[C@H](CN)[C@@H](O)[C@H](O)[C@@H]2O)[C@H](O)[C@@H]1O[C@H]1O[C@H](CO)[C@@H](O)[C@H](N)[C@@H]1O | – | 1.97% [at 0.462 µM] |
